Bioassay records from PubChem BioAssay.
Rows were chosen to be rich in hits. Some 2.8% of all compounds tested hit in one or more screens of this group.
NR1D1 modulator: modulators of human Rev-erb alpha DNA binding. 370,000 compounds, 0.79% hits. activity, % at 10 µM. Rev-erbα–FITC-DNA binding, fluorescence polarization, 90 min. P20393. AID 1259318;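 active means activity above about 14%, limit read from the data; passing the limit was not always enough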;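 further: 0% = DMSO wells with 35 nM protein and 100% = DMSO wells with 750 nM protein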
Target sequence (P20393 whole entry, looked up): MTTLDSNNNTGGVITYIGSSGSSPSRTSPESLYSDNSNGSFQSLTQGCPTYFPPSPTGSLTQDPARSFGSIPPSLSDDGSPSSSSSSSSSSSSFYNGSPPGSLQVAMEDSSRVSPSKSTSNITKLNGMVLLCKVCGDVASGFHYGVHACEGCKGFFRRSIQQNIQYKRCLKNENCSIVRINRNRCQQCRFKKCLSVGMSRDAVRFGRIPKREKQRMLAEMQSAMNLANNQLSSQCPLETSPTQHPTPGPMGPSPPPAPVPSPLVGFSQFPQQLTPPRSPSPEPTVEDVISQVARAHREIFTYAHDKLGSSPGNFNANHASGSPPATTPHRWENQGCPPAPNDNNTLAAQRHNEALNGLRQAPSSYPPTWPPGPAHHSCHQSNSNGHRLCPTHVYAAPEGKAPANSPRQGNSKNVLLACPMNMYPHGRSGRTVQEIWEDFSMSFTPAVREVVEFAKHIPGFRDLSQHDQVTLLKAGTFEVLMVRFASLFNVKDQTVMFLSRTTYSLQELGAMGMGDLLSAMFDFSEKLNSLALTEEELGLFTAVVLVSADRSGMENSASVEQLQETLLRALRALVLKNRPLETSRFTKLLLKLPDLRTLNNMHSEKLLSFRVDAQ
JMJD2C inh: blocks human GASC-1 demethylase activity; Q9H3R0; GST-JMJD2C(1-420) H3K9me3 demethylation, DELFIA europium; inhibition, % at 2.35 µM; 330,000 compounds, 0.069% hits; AID 2099;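 active means more than half of a compound's replicate wells show inhibition beyond 50%, single wells judged on their own value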;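 further: signal counts dimethyl H3K9 product captured on neutravidin plate; 0% = median of DMSO wells and 100% = 0.3 times that DMSO median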
proKLK7 act: proKLK7 (human) activation, primary screen | P49862 | purified proKLK7, EDANS-DABCYL substrate fluorescence; 100% is mature enzyme control, 0% vehicle | activation, % at 7 µM | 370,000 compounds, 0.9% hits | AID 652039;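 active means activation above the mean of all tested compounds plus 3 SD, computed per campaign excluding outliers beyond control limits, cut at about 13% in these data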
PP1 counter: PP1-alpha (human) inhibition in PP5 counter-screen. P62136. purified PP1alpha, OMFP fluorescence. inhibition, % at 6.7 µM. 320,000 compounds, 0.9% hits. AID 2235;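 active means inhibition above the mean inhibition of all tested compounds plus 3 SD, computed separately for each screening campaign, cut at about 15% in these data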
PG9 binder: binds the HIV-1 gp120 antibody PG9; inhibition, % at 6.7 µM; AID 624416; TR-FRET gp120-PG9 antibody binding; 360,000 compounds, 0.43% hits; in the data active means inhibition above about 8.5%
PP5 inh: blocks human protein phosphatase 5 activity; purified PP5c, OMFP substrate fluorescence; inhibition, % at 6.7 µM; 320,000 compounds, 0.18% hits; AID 1987;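 active means inhibition above the campaign's mean inhibition across all tested compounds plus 3 SD, cut at about 9.5% in these data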;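 further: 0% = DMSO only and 100% = 100 µM cantharidin control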
Rev-erbA confirm: Rev-erb alpha (human) modulation, hit confirmation. shares compounds with NR1D1 modulator. Rev-erb alpha FITC-DNA binding, fluorescence polarization, 90 min. activation, % at 25 µM. 3,000 compounds, 61% hits;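 active means activation at or above a set limit, or at least 3 SD above the negative control mean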;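 further: 0% = 35 nM protein with DMSO and 100% = 750 nM protein high control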
RORg DNA counter: RORgamma DNA-binding activity, dose-response counter-screen | shares compounds with NR1D1 modulator | purified RORgamma protein-FITC-DNA binding, fluorescence polarization | IC50, µM | 910 compounds, 8% hits | AID 1259320;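 active means Compounds whose fitted half-maximal concentration for disrupting protein-DNA binding is below 10 micromolar; the record names Rev-erb in its text, so the target is in doubt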
* = called active by the depositor.

For CC(=O)Nc1nonc1NC(C)=O the results were NR1D1 modulator -3.9, JMJD2C inh -10.8, proKLK7 act 0.4, PP1 counter -1.2, PG9 binder -0.3 and PP5 inh -1.4.
Cc1cc(C)c(-c2csc(NC(=O)C3=COCCO3)n2)cc1C was read as NR1D1 modulator 19.1*, JMJD2C inh 2.6, proKLK7 act 0.0, PP1 counter -3.3, PG9 binder -1.8, PP5 inh -0.9 and Rev-erbA confirm 6.3.
`Cc1ccc(-c2nnc(-n3ncc(C#N)c3N)c3ccccc23)cc1C` gave NR1D1 modulator 33.1*, JMJD2C inh 2.9, proKLK7 act -0.9, PP1 counter -3.2, PG9 binder -0.8, PP5 inh -0.1 and Rev-erbA confirm 27.1*.
COc1ccc(C(=O)Nc2ccc(NC(=O)c3cccc(OC)c3)cn2)cc1 was read as NR1D1 modulator 18.4*, JMJD2C inh 7.7, proKLK7 act 0.5, PP1 counter 1.6, PG9 binder 7.2, PP5 inh 0.6 and Rev-erbA confirm 14.4.
`CC(C)(C)OC(=O)[C@H](Cc1ccccc1)NC(=O)c1nc[nH]c1C(=O)N[C@@H](Cc1ccccc1)C(=O)OC(C)(C)C` gave NR1D1 modulator -4.6, JMJD2C inh -2.5, proKLK7 act -0.2, PP1 counter 13.7, PG9 binder 0.8 and PP5 inh 7.2.
Screening COc1ccc(N2C(=O)c3n[nH]c(C(C)C)c3C2c2ccc(C)cc2)cc1 (centres undefined) returned NR1D1 modulator -0.9, proKLK7 act 0.1 and PG9 binder 0.5.
`CC(C)(C)c1ccc(S(=O)(=O)NCC2CCN(C(=O)C(=O)c3cccs3)CC2)cc1` gave NR1D1 modulator 5.8, proKLK7 act 1.1 and PG9 binder -0.1.
For COC[C@H]1CCCN1c1ccc2c(c1)O[C@@H]1CCN(C1)S2(=O)=O the results were NR1D1 modulator 0.8 and proKLK7 act -0.7.
Screening Cc1oc2c(c(C)cc3oc(=O)c(CC(=O)N[C@@H](CC(C)C)C(=O)O)c(C)c32)c1C returned NR1D1 modulator 1.5, JMJD2C inh 7.2, proKLK7 act 5.4 and PG9 binder 1.5.
Screening Cc1cc2cc3c(cc2n2c(SCC(=O)Nc4nc(-c5ccccc5)cs4)nnc12)OCO3 returned NR1D1 modulator 20.5.
Screening COc1cc(OC)cc(-c2c(Sc3ccccc3)c3cc(-c4ccc(SC)cc4)ccc3n2C)c1 returned NR1D1 modulator 29.1*, proKLK7 act -0.2, PG9 binder 1.8, Rev-erbA confirm 34.5* and RORg DNA counter >40.
Screening C=C1CC2C3C=C(C)C4=CC(=O)CC[C@]4(C)C3CC[C@]2(C)[C@@]1(OC(C)=O)C(C)=O (some centres undefined) returned NR1D1 modulator 0.5.
For COc1ccc(-c2nsc3c(N4CCCCC4)ncnc23)cc1 the results were NR1D1 modulator 20.4*, JMJD2C inh 1.0, proKLK7 act 0.3, PP1 counter 1.2, PG9 binder 2.6, PP5 inh -0.4 and Rev-erbA confirm 0.9.
`CCOC(=O)C1=C(Nc2ccc(Br)cc2)CC(C)(O)C(C(=O)OCC)C1c1ccccc1` (centres undefined) gave NR1D1 modulator 28.4*, JMJD2C inh 11.7, proKLK7 act 0.4, PP1 counter -2.1, PG9 binder -0.7, PP5 inh -0.7 and Rev-erbA confirm 10.0.
For COC(=O)[C@]12C[C@H](CC(=O)N3CCN(C(=O)c4ccco4)CC3)C(=O)N(CCC3=CCCCC3)C1=C[C@H](C(C)(C)C)O[C@@H]2C the results were NR1D1 modulator -1.4, proKLK7 act 0.1 and PG9 binder -0.7.
Screening COc1nc2c(C)cccc2cc1-c1noc(-c2ccco2)n1 returned NR1D1 modulator 20.2*, proKLK7 act -0.6, PP1 counter -2.8, PG9 binder 6.2, PP5 inh -1.2 and Rev-erbA confirm 14.7.
COc1cc(-c2cc(-c3ccccc3)nc(SCC(=O)Nc3nccs3)c2C#N)cc(OC)c1OC was read as NR1D1 modulator 72.1*, JMJD2C inh 5.0, proKLK7 act -3.7, PP1 counter -7.4, PG9 binder -1.8, PP5 inh 5.5 and Rev-erbA confirm 14.9.
Screening CC(C)(C)S(=O)(=O)/C(C#N)=C/c1cccn1S(=O)(=O)c1ccccc1 returned NR1D1 modulator 16.6*, proKLK7 act 0.6, PG9 binder 2.5 and Rev-erbA confirm 10.7*.
For CN(C)c1ccc(P(=O)(Nc2ccccc2)N2CCOCC2)c(NC(=O)c2cccs2)c1 (centres undefined) the results were NR1D1 modulator 42.3*, JMJD2C inh -7.5, proKLK7 act 0.4, PP1 counter 0.8, PG9 binder -2.3, PP5 inh 1.9 and Rev-erbA confirm 19.0*.
For CCOC(=O)c1cc(-c2ccccc2)sc1NC(=O)CN1C(=O)c2ccccc2C1=O the results were NR1D1 modulator 33.2*, JMJD2C inh 1.0, proKLK7 act 0.3, PP1 counter 3.4, PG9 binder -1.1, PP5 inh -1.0 and Rev-erbA confirm 8.1.
`CCOC(=O)N1CCC(NC(=O)c2cc3sccc3n2CC)CC1` gave NR1D1 modulator -2.6, JMJD2C inh 1.6, proKLK7 act 0.0, PP1 counter -3.9, PG9 binder -0.7 and PP5 inh 0.0.
`CC1CCCCN1C(=O)COC(=O)CNC(=O)c1sc2ccccc2c1Cl` (centres undefined) gave NR1D1 modulator 2.6, JMJD2C inh 1.0, proKLK7 act -0.1, PP1 counter -4.5, PG9 binder 2.9 and PP5 inh -0.4.
COc1cc(/C=C(\C#N)C(=O)Nc2cc(C(F)(F)F)ccc2Cl)ccc1OCC(=O)Nc1cccc(C(F)(F)F)c1 was read as NR1D1 modulator 34.0*, JMJD2C inh 16.0, proKLK7 act 0.5, PP1 counter -1.4, PG9 binder -1.1, PP5 inh 1.3 and Rev-erbA confirm 19.0*.
CC(C)CC1NC(=O)c2ccccc2-n2c1nc1ccc(Cl)cc1c2=O (centres undefined) was read as NR1D1 modulator 9.5, JMJD2C inh 9.3, proKLK7 act -0.5 and PG9 binder -1.6.
